Results on 40 compounds are retold here after PubChem BioAssay (Tox21).

Where “and” joins values, the source holds several entries; their conditions need not be identical. Equal entries are not always repeated. Records with an inconclusive call do not appear. Entries that show only a call come without a potency. More than one record can exist for a structure, and the calls need not agree. Calls of active or inactive are those of the source. Calls follow the shape of the full dose curve.
Potency is read from the fitted curve at half-maximal effect.

The experiment can be described thus: qHTS assay to identify small molecule antagonists of the estrogen receptor alpha (ER-alpha) signaling pathway using the BG1 cell line (AID 743080).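 Also: BG1 cells stimulated with 17beta-estradiol alongside compound; nearly all actives have a fitted effect of over 25% in size.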 The note with it: BG1Luc4E2 ERE-luciferase antagonist mode, luminescence; series mostly up to 70.3 µM. From the text:
National Center for Advancing Translational Sciences [NCATS]
NIH Chemical Genomics Center [NCGC]
U.S. Environmental Protection Agency [EPA]
National Institutes of Environmental Health Sciences [NIEHS]
National Toxicology Program [NTP]
U.S. Food and Drug Administration [FDA]
Estrogen receptor (ER), a nuclear hormone receptor, plays an important role in development, metabolic homeostasis and reproduction. Endocrine disrupting chemicals (EDCs) and their interactions with steroid hormone receptors like ER causes disruption of normal endocrine function. Therefore, it is important to understand the effect of environmental chemicals on the ER signaling pathway. To identify ER antagonists, BG1-Luc-4E2 cell line (provided by Dr. Michael Denison from University of California) has been used to screen the Tox21 10K compound library. BG1Luc4E2 cell line endogenously expresses full-length ER-alpha and is stably transfected with a plasmid containing four estrogen responsive elements (ERE) upstream of a luciferase reporter gene.
Tox21 Assay Protocol Summary:
BG1-Luc-4E2 cells were cultured in phenol red free assay medium containing 10% charcoal stripped FBS for 5 days before the assay was performed. The cells were dispensed at 4,000 cells/4 uL of assay medium per well into white wall/solid-bottom 1536-well plates using a Multidrop Combi (ThermoFisher Scientific, Waltham, MA) dispenser. The assay plates were incubated at a 37C and 5% CO2 for 24 h, and then 23 nL of compounds dissolved in DMSO, positive controls or DMSO only was transferred to the assay plate using a Pintool station (Kalypsys, San Diego, CA), followed by addition of 1 uL of 17beta-estradiol in assay medium using a Flying Reagent Dispenser (Aurora Discovery, San Diego, CA). After the plates were incubated at 37 C and 5% CO2 for 21.5 h, 1 uL of CellTiter-Fluor reagent (Promega, Madison, WI) of measuring cytotoxicity was added using Flying Reagent Dispenser (FRD) to each well. The assay plates were incubated at 37 C and 5% CO2 for additional 30 min and the fluorescence intensity was quantified by a ViewLux plate reader (PerkinElmer, Shelton, CT). For measuring luciferase reporter gene activity, 4 uL of ONE-Glo reagent (Promega) was added to each plate using an FRD and luminescence was quantified by a ViewLux plate reader after 30 min incubation at room temperature.
In general terms: qHTS replaces the single test concentration by a dilution series.
For `CC(Cl)CCl` (stereo not given), the Potency result is “inactive”.
As for `CCCCCCCCCCCCCCn1cc[n+](C)c1`, the figure is 1.37 µM (active) and 4.8 µM (active) and inactive.
As for `BrCC(Br)(Br)Br`, the figure is 35.6 µM (active); as for `CC(Cc1ccc(O)cc1)NCC(O)c1cc(O)cc(O)c1` (stereo not given), “inactive”.
For `CN/C(=N\[N+](=O)[O-])NCc1cnc(Cl)s1` the value was “inactive”; for `CCO/N=C(\CC)C1=C(O)CC(c2c(C)cc(C)cc2C)CC1=O` (stereo not given), “inactive”.
`N#CC(C#N)=NNc1cccc(Cl)c1`: the Potency was 2.17 µM (active).
As for `COc1c2c(cc3c1OCO3)CCN(C)C2`, the entry is “inactive”.
For `CCC(C)c1cccc(C(C)CC)c1O` (stereo not given) the value was “inactive”.
As for `NC1CCC(CC2CCC(N)CC2)CC1` (stereo not given), the entry is “inactive”; as for `CCCCCCCc1ccc(O)cc1`, “inactive”.
Take `CCOP(=S)(OCC)Oc1cc(C)nc(N(CC)CC)n1`: the Potency was 34.4 µM (active).
Consider `Oc1cc(Cl)cc(Cl)c1`, for which the Potency result is “inactive”.
As for `O=NN(CCO)CCO`, the entry is “inactive”; as for `Cc1c([N+](=O)[O-])cc2c(c1[N+](=O)[O-])C(C)(C)CC2(C)C`, 15.4 µM (active); as for `Cc1cccc(Cc2cnc[nH]2)c1C`, “inactive”.
As for `CCCCc1ccccc1`, the entry is “inactive”; as for `CC1=C2C[C@H]3[C@@H](CC=C4C[C@@H](O)CC[C@@]43C)[C@@H]2CC[C@]12O[C@@H]1C[C@H](C)CN[C@H]1[C@H]2C`, “inactive”.
For `C[N+]1(C)[C@@H]2CC[C@H]1CC(OC(=O)C(CO)c1ccccc1)C2` (stereo not given in full) the value was “inactive”.
For the compound `O=[N+]([O-])c1ccc(Cl)c(Cl)c1Cl`, the Potency result is “inactive”.
As for `CCOC(=O)CCN(SN(C)C(=O)Oc1cccc2c1OC(C)(C)C2)C(C)C`, the entry is “inactive”; as for `Clc1ccc(C2(Cn3cncn3)OCCO2)c(Cl)c1`, “inactive”.
As for `O=[N+]([O-])c1ccccc1-c1ccccc1`, the entry is “inactive”; as for `CC(Cc1ccc2c(c1)OCO2)NO` (stereo not given), “inactive”.
For `Oc1ccc(Cl)c(Cl)c1` the value was “inactive”.
Regarding `COP(=O)(OC)O/C(=C\Cl)c1cc(Cl)c(Cl)cc1Cl`, the Potency is 68.6 µM (active).
For `CCOP(=O)(OCC)Oc1nc(Cl)c(Cl)cc1Cl` the value was 48.3 µM (active).
For `[O]=[Cr][O][Cr]=[O]` the value was “inactive”; for `CCNc1nc(NC(C)C(C)C)nc(SC)n1` (stereo not given), “inactive”.
For `Brc1cccc(-c2ccccc2)c1`, the Potency result was “inactive”.
For `O=C(O)CCCCCCNC1c2ccccc2CCc2ccccc21` the value was “inactive”.
As to `Oc1cccc(Cl)c1Cl`, the Potency entry is “inactive”.
As for `COP(=O)(OC)Oc1ccc([N+](=O)[O-])cc1`, the Potency result is “inactive”.
For `CC(C)Br` the value was “inactive”; for `OCC(Br)CBr` (stereo not given), “inactive”.
With `C[C@]12C/C(=C/O)C(=O)C[C@@H]1CC[C@@H]1[C@@H]2CC[C@@]2(C)[C@H]1CC[C@]2(C)O`, the Potency entry was “inactive”.
`CC[C@]1(O)CC[C@H]2[C@@H]3CCC4=CCCC[C@@H]4[C@H]3CC[C@@]21C`: the Potency result is “inactive”.
For `CC1(C)C(C=C(Cl)Cl)C1C(=O)OC(C#N)c1ccc(F)c(Oc2ccccc2)c1` (stereo not given), the Potency entry is “inactive”.
Regarding `CC(=O)C(Cl)C(=O)N(C)C` (stereo not given), the Potency result is “inactive”.
As for `COP(=S)(OC)Oc1ccc([N+](=O)[O-])c(C)c1`, the entry is “inactive”.
